In PubChem BioAssay AID720591 (Broad Institute, 2013):
The campaign covered roughly 1,200 compounds. About 60 (5%) were called active. Roughly 1% stayed inconclusive and do not appear here.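 Rule for the calls: active = Decreasing signal and fitted IC50 at most twice the top valid tested dose; inconclusive = Bad fit or a level curve showing 30 to 70% inhibition; inactive = the rest.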 Not all results are given here. Measured potencies and affinities stand elsewhere.

biological target: NAD-dependent protein deacylase sirtuin-5, mitochondrial (Homo sapiens) (UniProt Q9NXA8); test: sirtuin-5 deacylation blockers, concentration series – biochemical, fluorescence imaging, cherry-pick, set 5, dose response (AID 720591); conditions: Purified SirT5, succinyl-peptide AMC, trypsin-coupled fluorescence; series mostly up to 15 µM; activity change, negative = inhibition: at the top concentration;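 note: 0% = median of neutral control wells and -100% = median of positive control wells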
Sequence (Q9NXA8 whole entry, looked up): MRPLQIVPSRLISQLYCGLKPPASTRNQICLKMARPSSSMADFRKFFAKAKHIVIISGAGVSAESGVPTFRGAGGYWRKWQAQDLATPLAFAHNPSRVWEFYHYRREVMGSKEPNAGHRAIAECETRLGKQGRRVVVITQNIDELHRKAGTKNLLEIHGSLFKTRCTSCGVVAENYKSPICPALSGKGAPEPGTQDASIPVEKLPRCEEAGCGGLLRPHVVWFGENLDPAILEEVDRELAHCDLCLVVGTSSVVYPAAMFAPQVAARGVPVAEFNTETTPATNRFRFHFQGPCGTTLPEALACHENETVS

Activity change, negative = inhibition, inactive:
O=C(Nc1cccc(Br)c1)c1ccc(CSc2ccccc2)cc1 -25.6%
CN(C)C(=O)c1ccc(NC(=O)c2sccc2-c2ccccc2)cc1 12.8%
O=C(Cc1ccc(Cl)cc1)Nc1ccc(C(=O)N2CCCCC2)cc1 -15.9%
O=C(Cc1ccc(Cl)cc1)Nc1ccc(CN2CCCCC2)cc1 4.66%
C[C@@H](CSc1ccc(Br)cc1)CN1CC[C@H](NC(=O)OCc2ccccc2)CCC1=O 21.5%
Cc1cccc(C)c1NC(=O)CN(Cc1ccccc1)Cc1ccccc1 17.6%
CC(C)C(=O)Nc1cccc(COc2ccccc2CN(Cc2ccccc2)C(=O)OC(C)(C)C)c1 -27.9%
Cc1ccc(CNC(=O)CCc2ccc(S(=O)(=O)NCC(C)C)cc2)cc1 -24.4%
Cc1ccn2cc(CSc3ccccc3)nc2c1 6.69%
Clc1ccc(SCc2cn3ccccc3n2)cc1 -21.3%
Cc1cccc(COC[C@H](Cc2ccccc2)N2CCN(C(=O)c3cc(Cl)cc(Cl)c3)CCC2=O)c1 -29.7%
CCOC(=O)C1(C)CCN1C(=O)c1cccc(Cl)c1 (configuration not stated) -3.12%
COc1cc(OC)c(NS(=O)(=O)c2cc(C(=O)OCC(=O)NCC3CCCO3)ccc2OC)cc1Cl (configuration not stated) -26.7%
COc1cc(C(=O)NCCN2CCN(C(=O)c3cc(OC)c(OC)c(OC)c3)CC2)cc(OC)c1OC 3.49%
COc1cc(C(=O)N2CCNCC2)cc(OC)c1OC -4.5%
CCN(C(=O)COC(=O)CNC(=O)c1ccccc1C)C1=CCCCC1 22.5%
COc1ccc(-n2c(SCC(N)=O)nnc2-c2ccco2)cc1 -23.9%
CNC(=O)CSc1nnc(-c2ccco2)n1-c1cccc(OC)c1 0.832%
COc1ccc(-c2cccc(C3CC=CC4C3C(=O)N(Cc3ccccc3)C4c3ccc(C(F)(F)F)cc3)c2)cc1 (configuration not stated) 23.6%
CC(=O)N1N=C(c2cccc(NS(C)(=O)=O)c2)CC1c1cccs1 (configuration not stated) -25.8%
COC(=O)c1ccc(C)c(NC(=O)CSc2sc3c(O)cc(=O)[nH]c3c2C#N)c1 -17%
CSc1nsc(SCC(=O)Nc2ccc(Cl)c(C(=O)O)c2)n1 -17.9%
CCCCc1c(-c2ccccc2F)ncn1CCc1ccccc1OC 13.7%
C[C@H](NC(=O)OCc1ccccc1)C(=O)NNC(=O)[C@H](C)NC(=O)OCc1ccccc1 -29.1%
CC(C)c1ccc(NC2CCCN(C(=O)CC3CCCC3)C2)cc1 (configuration not stated) 20.8%
Cc1ccsc1C(=O)NNC(=O)CCN1CCN(c2ccccc2)CC1 -24.2%
Cc1sc(NC(=O)Cn2[nH]c(=O)c3ccccc3c2=O)nc1-c1ccccc1 -2.7%
Cc1ccc(-c2csc(NC(=O)Cn3[nH]c(=O)c4ccccc4c3=O)n2)cc1 -13.9%
CCN(c1ccccc1)S(=O)(=O)c1ccc2[nH]c(=O)[nH]c2c1 5.81%
Cc1cc(C)c(OCC(=O)NCC(C)(C)N2CCOCC2)c(C)c1 -12.2%
Cc1ccc2cc(CN(Cc3ccc(F)cc3)Cc3nnnn3C3CCCC3)c(=O)[nH]c2c1 6.37%
Cn1cc(Br)c(C(=O)Nc2c(F)c(F)c(F)c(F)c2F)n1 -22.1%
CN(C)CCNC(=O)c1cccc(S(=O)(=O)Nc2ccccc2F)c1 14%
CCN(CC(=O)Nc1ccc(NC(C)=O)cc1)C(=O)c1ccc(COc2ccc(C(C)(C)C)cc2)cc1 -1.48%
COc1ccc(OCC(=O)Nc2ccc(NC(=O)c3cccs3)cc2)cc1 -14.9%
Cc1ccc(C(C(=O)NC2CCCC2)N(Cc2ccco2)C(=O)CCC(=O)Nc2cc(C)on2)cc1 (configuration not stated) -17%
Cc1ccccc1OCC(O)CN1CCN(CC(O)COc2ccccc2C)CC1 (configuration not stated) 8.37%
CCOC(=O)C1CCc2c(ccc3ccccc23)N1CCC#N (configuration not stated) 12.2%
CC(C)(C)Cc1nnc(NC(=O)Cc2cccs2)s1 14.6%
CN(C)CCCNC(=O)c1cc(C(=O)c2ccccc2F)c[nH]1 1.08%
COc1ccc(C(=O)OCCN2CCCCC2)cc1 -12%
Cc1ccc(C(C(=O)NC(C)(C)C)N(Cc2ccco2)C(=O)CCC(=O)Nc2ccccn2)cc1 (configuration not stated) -11.8%
CCC(C)(C)NC(=O)C(c1ccc(OC)cc1)N(Cc1ccco1)C(=O)CCC(=O)Nc1cc(C)on1 (configuration not stated) -28.7%
COc1ccc([C@H]2N[C@]3(CCCN(Cc4cccn4C)C3=O)[C@H]3C(=O)N(C)C(=O)[C@@H]23)cc1 1.22%
C=CCn1c(SCC(=O)c2ccc(O)c(O)c2)nnc1-c1ccc(C)cc1 -23.6%
COc1ccc(C)cc1N(C)C(=O)Cc1c(C(=O)O)n(C)c2ccccc12 -31.2%
COc1ccccc1NC(=O)CNc1ccc(F)c(Cl)c1 0.52%
CC1CN(CCOc2ccccc2-c2ccccc2)CC(C)O1 (configuration not stated) -17.6%
CCc1ccc(N(C(=O)CCC(=O)Nc2cc(C)on2)C(C(=O)NC2CCCC2)c2ccco2)cc1 (configuration not stated) 8.88%
COc1cc(C(C)=O)ccc1OCc1cn(CC(=O)c2ccc(O)cc2)nn1 6.41%
CS(=O)(=O)N(CC(=O)N1CCCC1)c1cccc(F)c1 -28.6%
CS(=O)(=O)N(CC(=O)N1CCCCCC1)c1cccc(F)c1 -22.2%
C#CC1(NC(=O)NCCCC)CCCCC1 16.7%
Fc1ccc(-c2nc3ccc(Cl)cn3c2Cc2cccc(F)c2)cc1 12.6%
Cc1ccc2nc(-c3ccccc3)c(Cc3cccc(Cl)c3)n2c1 -3.52%
COc1ccccc1CNS(=O)(=O)c1cccs1 2.11%
C=C(C)Cn1c(N2CCN(c3ccc(OC)cc3)CC2)nc2c1c(=O)n(C)c(=O)n2C -9.42%
Cn1cnc2c(NCc3ccco3)ncnc21 -20.1%
COC(=O)c1cccc(NC(=O)CSc2nnc(COc3ccc(C#N)cc3)n2-c2ccccc2)c1 -25.5%
Cc1cn(CC(=O)NCc2ccccc2)c(=O)[nH]c1=O 22.2%
O=C1OCCOC2CCCc3oc(C4=CCCCC4)c1c32 (configuration not stated) -23.7%
Cc1ccc(NS(=O)(=O)c2ccc3c(c2)N(C)CCO3)cc1 -1.07%
Cc1ccc2nc(SC(C)C(=O)N3CC(C)OC(C)C3)[nH]c2c1 (configuration not stated) 11%
Cc1ccccc1NS(=O)(=O)c1ccc(C(=O)NCC2CCCO2)cc1 (configuration not stated) -30.8%
O=C(c1ccc(F)cc1)N1CCOCC1 38.5%
O=C(CSc1ccccc1Cl)N1CCOCC1 -29.6%
CCOc1ccc(C(C)C)cc1S(=O)(=O)n1ccnc1C -11.2%
Cc1ccc(S(=O)(=O)N(C)c2ccc(NS(C)(=O)=O)cc2)cc1 -2.72%
Cc1cccc(OC(=O)Nc2ccc(C(=O)O)c(O)c2)c1 -32.6%
Cc1ccc(NC(=O)COCC(=O)Nc2ccc(F)cc2)cc1 36%
O=C(Nc1ccccc1C(=O)O)c1cc(S(=O)(=O)Nc2ccccc2)ccc1Cl 15.5%
Cc1cc(NC(=O)CCC(=O)N(CCc2ccccc2)C(C(=O)NC2CCCC2)c2ccco2)no1 (configuration not stated) -7.32%
COc1ccc(CCNS(=O)(=O)c2cc3c4c(c2)CC(=O)N4CCC3)cc1 12.3%
Nc1cccc(-c2csc(-n3ncc(C(=O)O)c3C(F)(F)F)n2)c1 -36.1%
O=C(O)c1ccc2c(c1)ncn2C1CCCC1 -11.2%
Cc1ccnc(NC(=O)CCC(=O)N(Cc2ccco2)C(C(=O)NC(C)C)c2ccc(F)cc2)c1 (configuration not stated) -23.7%
NNC(=O)Cn1c(-c2ccccc2)cc2ccccc21 11.2%
CC(C)(C)OC(=O)N(CCc1ccccc1)Cc1ccc(OCc2cccc(NC(=O)C3CC3)c2)cc1 11.2%
COc1ccc(CCNC(=O)[C@H](C)NC(=O)N2CCn3c2nc2ccccc23)cc1OC 8.92%
Cc1ccccc1CN1CCN(Cc2ccc3cccc(F)c3n2)CC1CCO (configuration not stated) -26.9%
CNCc1cc(Br)c(OCC(=O)Nc2ccccc2OC)c(OC)c1 12.6%
COc1ccc(CC(=O)Nc2ccc(C(=O)NCC(C)C)cc2)cc1 8.8%
COc1cccc(NC(=O)c2ccccc2)c1 -3.36%
Cc1cc2nc(CSc3ccccc3)cc(=O)n2[nH]1 -15.6%
CCCCCCCCN1[C@@H](CC(=O)O)c2cc(C(F)(F)F)ccc2S1(=O)=O -14.3%
Cc1c(Cc2ccc3c(c2)OCO3)sc(NC(=O)c2ccccc2)c1C(N)=O -11.1%
Cc1cccc2nc(CSc3ccc(Cl)cc3)cn12 36.8%
Clc1ccc2nc(CSc3ccccc3)cn2c1 17%
Cc1cccc(N(C(=O)c2snc(C(N)=O)c2N)C(C(=O)NCC2CCCO2)c2ccc3ncccc3c2)c1 (configuration not stated) 4.66%
O=S(=O)(NCc1ccc2c(c1)OCO2)c1ccccc1F 4.96%
Cc1cccc(Cl)c1NC(=O)NCCCN1CCCCC1C (configuration not stated) -21.1%
Cc1ccc(S(=O)(=O)N2CCOCC2)cc1NC(=O)CSc1nnc2n1CCCCC2 -29.9%
CCN(CC)c1ccc(S(=O)(=O)N2CCOCC2)cc1NC(=O)Nc1ccccc1 -11.5%
CCOC(=O)C(N)CSC1CC(=O)N(c2ccc(OCC)cc2)C1=O (configuration not stated) -18.2%
CCOc1ccc(CN2CCN(C(=O)c3cccc(F)c3)CC2)cc1 8.06%
Cc1cccc(N2CCN(C(=O)c3ccc4nc[nH]c4c3)CC2)c1C -1.76%
CCc1nnc(NC(=O)CCC(=O)N2CCN(c3cc(C)ccc3C)CC2)s1 8.84%
CC1(C(=O)NS(=O)(=O)c2ccccc2Cl)CCN1C(=O)Cc1cccc2ccccc12 (configuration not stated) 31.4%
COc1cc(C(C)=O)ccc1OC(=O)CN1C(=O)c2ccccc2C1=O 11.6%
Cc1c(C(=O)c2ccc(N(C)C)cc2)c2ccccn2c1CCC#N -5.98%
CCc1nonc1NC(=O)c1oc2ccc(Cl)cc2c1C 9.41%
COc1ccc2c(c1)C(=O)O[C@@H](c1ccccc1)C[C@@H](O)C(=O)CC2 5.6%
COc1ccc(OC)c(NC(=O)CSc2nnc(CNC(=O)c3cccs3)o2)c1 13%
CCOc1ccc(OCC)c(NC(=O)C2CCCN(C(=O)c3ccc(Cl)cc3)C2)c1 (configuration not stated) -9.86%
COc1ccc(C(=O)OC(C)C(=O)NCC2CCCCC2)cc1S(=O)(=O)N1CCOCC1 (configuration not stated) -28.7%
CCC(=O)Nc1cccc(-c2cc3ccccc3oc2=O)c1 7.85%
COc1cc2cc(C#N)c(SCC(=O)Nc3cc(C)on3)nc2cc1OC -3.85%
